Compound activity from PubChem.
G9a inh: G9a (human) methyltransferase inhibition. Potency, µM (doses to about 102 µM), for the others: at the top dose activity, negative = inhibition, hits mostly inhibitors. G9a H3K9 monomethylation, AlphaScreen, 2 h. actives 8.8% (n = 350,000). AID 504332; also: % is scaled to controls: 0 for no effect and ±100 for the full control effect; nearly all actives have a fitted effect of over 75% in size
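G9a (20 nM) preincubated 15 min RT with compounds, then 500 nM biotinylated H3K9 peptide and 20 uM SAM added; 2 h RT reaction. Monomethyl-H3K9 product detected by AlphaScreen with anti-H3K9me1 antibody, streptavidin donor and anti-rabbit IgG acceptor beads.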
VDR inhibitor: vitamin D3 receptor (human) inhibition. AID 504847. actives 0.93% (n = 400,000). Potency, µM, without a hit: max response, negative = inhibition, most hits filed as inhibitors. P11473. VDR-SRC2-3 peptide fluorescence polarization, 2 h; also: % is scaled to controls: 0 for no effect and ±100 for the full control effect
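The screen uses fluorescence polarization to detect compounds that interfere with recruitment of the SRC2-3 coactivator peptide to VDR; plates are read after 2 h at room temperature.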
ALOX12 inh: blocks human arachidonate 12S-lipoxygenase. actives 1.1% (n = 580,000). purified 12hLO, xylenol orange hydroperoxide absorbance. Potency, µM (titrated, usually from 108 µM), inactives show at the highest dose activity change, negative = inhibition, hits mostly inhibitors; also: % is scaled to controls: 0 for no effect and ±100 for the full control effect
Target sequence (P18054 whole entry, looked up): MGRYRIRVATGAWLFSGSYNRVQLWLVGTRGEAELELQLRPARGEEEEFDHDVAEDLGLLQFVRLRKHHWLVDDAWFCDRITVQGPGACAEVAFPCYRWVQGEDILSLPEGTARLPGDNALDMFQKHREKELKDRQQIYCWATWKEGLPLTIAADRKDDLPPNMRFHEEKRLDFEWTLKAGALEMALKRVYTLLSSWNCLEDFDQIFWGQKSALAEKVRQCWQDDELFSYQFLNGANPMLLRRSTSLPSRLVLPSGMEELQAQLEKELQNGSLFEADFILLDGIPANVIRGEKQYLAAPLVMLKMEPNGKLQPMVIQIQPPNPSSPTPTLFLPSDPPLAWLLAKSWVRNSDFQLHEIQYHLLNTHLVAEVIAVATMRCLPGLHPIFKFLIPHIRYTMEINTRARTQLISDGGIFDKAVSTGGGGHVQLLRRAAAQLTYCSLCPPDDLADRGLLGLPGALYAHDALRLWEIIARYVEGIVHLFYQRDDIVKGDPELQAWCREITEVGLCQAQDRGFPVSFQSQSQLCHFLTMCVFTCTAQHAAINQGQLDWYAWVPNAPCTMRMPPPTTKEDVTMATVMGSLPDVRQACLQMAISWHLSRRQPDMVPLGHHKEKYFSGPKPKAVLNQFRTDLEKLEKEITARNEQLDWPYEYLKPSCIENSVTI
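Purified human 12hLO (150 nM final) in 25 mM Hepes, 0.01% Triton X-100, pH 7.0 was preincubated 15 min at room temperature with compound. Then 40 uM arachidonic acid was added, 30 min. Hydroperoxide was read by Fe-XO absorbance ratio 573/405 nm.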
GRP78 ERSR act: inducers of ER stress response in human glioma cells; Potency, µM, without a hit: at the highest dose activation, usual class: activators; U87-MG GRP78 promoter luciferase reporter, 16 h; AID 602332; actives 0.02% (n = 420,000); also: series mostly up to about 76 µM; % of control where 0% means no effect; nearly all actives have a fitted effect of over 35% in size
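Stably transfected U87-MG human glioma cells carrying a GRP78-based luminescent sensor were seeded at 1000 cells/well, pin-dosed with compounds and incubated 16 h. Luciferase reagent was then added, and end-point luminescence was read after 10 min at room temperature.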
Sfp inh: inhibitors of Bacillus subtilis Sfp phosphopantetheinyl transferase; AID 1490; Potency, µM, inactives show largest response in the series, negative = inhibition, hits mostly inhibitors; actives 3.5% (n = 310,000); Biochemical Sfp PPTase activity, qHTS;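 also: the enzyme is Sfp with the accession as filed and its product quenches rhodamine fluorescence; 0% = enzyme reaction without inhibitor and -100% = no enzyme wells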
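With Hepes-Na pH 7.6 buffer containing 10 mM MgCl2, Sfp (15 nM) modified BHQ-2-YbbR (12.5 uM) using rhodamine-CoA (5 uM). Two reads 30 minutes apart at 525/598 nm yielded each well's rate.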
* = called active by the depositor; ? = inconclusive; · = not tested or not shown; [ ] = another dose, or the depositor's remark. The sample as a whole holds a higher share of hits than the screen did. Calls follow the shape of the dose curve; as a rule, active = well fitted curve in the direction sought with a large enough effect; inconclusive = small, poorly fitted or top-dose-only effect, or another doubt; inactive = no such curve, though single readings can be large; an effect the other way counts as inactive or inconclusive. Potency is read from the fitted curve at half-maximal effect.

SMILES	G9a inh	VDR inhibitor	ALOX12 inh	GRP78 ERSR act	Sfp inh
CN(C)[S+](=O)([O-])c1ccc2c(c1)OCCN(Cc1ccccc1Cl)C2	·	·	1%[176 µM]	·	·
O=S1(=O)CCC(N=Cc2cc(Br)ccc2O)C1 (configuration not stated)	9%[12.7 µM]	-4%	28µM*	-6%	-2%
COc1ccc(NC(=O)c2cccnc2C(=O)O)c(OC)c1	2.5µM*	?	0%	-3%	-23%
Cc1ccc(S(=O)(=O)C/N=C(/NC(=S)N(c2ccccc2)c2ccccc2)c2ccccc2)cc1	10µM*	-41%	?	-1%	32µM*
N#C/C(=C\c1ccccc1[N+](=O)[O-])C(=O)NCc1ccccc1	·	?	?	0%	-8%
COc1ccc(NC(=O)CSc2nc(SC)ns2)cc1	-12%	4%	8%	6%	-6%
CCCOc1ccc(CN2C(=O)C(=O)c3cccc(C)c32)cc1	28µM*	?	?	?	·
CCOc1ccc(/C=N/O)c(OC)c1	·	·	23%	·	·
COc1ccc(-c2nnc(SCC(=O)Nc3c(C)cccc3C)nc2-c2ccc(OC)cc2)cc1	?	-13%	-17%	-5%	·
CC(=O)c1ccc(-c2ccc(C(=O)NC3CC(C)(C)NC(C)(C)C3)o2)cc1	40µM*	-14%	-19%	0%	·
Cc1nc(SCC(=O)NC(=O)NCc2ccccc2)nc(C)c1C	?	-5%	260%	0%	3%
COCCN1CCCCCC(O)c2cc(C(=O)N(CCN(C)C)Cc3ccccc3)ccc21 (configuration not stated)	·	·	5%	·	·
Oc1cc2c(c(Cl)c1O)CCNC[C@H]2c1ccccc1	·	·	?	-1%	79µM*
O=C1CCN(C(=O)CSc2ccc(Cl)cc2)N1	14µM*	1%	-19%	-2%	?
CCOC(=O)CNC(=O)c1sc2nc(C)cc(C)c2c1N	50µM*	-10%	2%	0%	7%
COc1ccc(NC(=O)C2CCCN2C(=O)NCc2ccccc2)cc1 (configuration not stated)	-4%[12.7 µM]	71µM*	6%	3%	23%
COc1ccc(NC(=O)Nc2sc(=S)n(C)c2C)cc1	50µM*	-2%	-19%	-1%	20µM*
CC(=O)Nc1ccc(C(=O)N2Cc3ccccc3OC3(CCN(C(C)=O)CC3)C2)cc1	·	·	-2%[6.33 µM]	·	·
COc1ccc(C(=O)N=c2c(C#N)cc3c(=O)n4cccc(C)c4nc3n2Cc2ccco2)cc1	-7%	·	·	·	56µM*
Cc1ccc(NCc2cccnc2)c(Br)c1	14µM*	-5%	?	3%	-26%
CC(C)n1nc(C(=O)OCc2nc(N)nc(Nc3ccccc3)n2)c2ccccc2c1=O	·	·	-4%	·	·
CCc1ccc(OCC(=O)NC2CCCCC2)c(Br)c1	?	-12%	-3%	1%	5%
N#C/C(=C(/O)CN1CCOCC1)c1nc2ccccc2s1	-32%[12.7 µM]	27%	?	-3%	-3%
Fc1ccc(C2NCCn3cccc32)cc1 (configuration not stated)	?	2%	?	-4%	2%
COc1cccc(C(=O)Nc2c(C(=O)N3CCN(c4ccc(F)cc4)CC3)oc3ccccc23)c1	-47%[59 µM]	1%	-1%	0%	·
SMILES	G9a inh	VDR inhibitor	ALOX12 inh	GRP78 ERSR act	Sfp inh
O=C(Oc1ccccc1)c1ccc(NC(=O)c2ccco2)cc1	3.5µM*	-22%	-30%	3%	-36%
COc1ccc(OC)c(C(=O)CC2(O)C(=O)N(C)c3ccc(Br)cc32)c1 (configuration not stated)	·	·	-7%	·	·
Cc1nc(N2CCCC2)cc(N2CCN(C(=O)c3ccc(C(F)(F)F)cc3)CC2)n1	·	·	-11%	·	·
Cc1ccc(F)c(Nc2ncnc3c2oc2ccccc23)c1	·	·	4.5µM*	·	·
CC(C)(C)c1cc(Cc2cc(C(C)(C)C)c(O)c(C(C)(C)C)c2)cc(C(C)(C)C)c1O	·	·	38%	·	·
CCCCC/C=C/CC(=O)OC	·	·	10%[176 µM]	·	·
CC1(C)CC(=O)c2c(nc3ccccc3c2N)C1	21%[59 µM]	0%	5%	-7%	8%
CCC(C)c1ccc(S(=O)(=O)N2CCN(C(C)CC(=O)O)CC2)cc1 (configuration not stated)	7.1µM*	-12%	-6%	-2%	-8%
Cc1nc(SCC(=O)NC(=O)NCc2ccco2)nc(C)c1C	50µM*	5%	-5%	-3%	?
